HTT ATP protect = Huntington cell model cytoprotection by ATP luminescence; PC12 HTT-Q103 induced, cytoprotection, ATP luminescence, 40 h; Potency, µM (series often up to 56.4 µM), actives largely listed as activators; 0.14% of 230,000 active; further: nearly all actives have a fitted effect of over 45% in size
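Rat PC12, Q103 Htt exon1-GFP fusion, ecdysone promoter; tebufenozide inducer 100 nM final; compound titration; qHTS, 1500 cells/well; ATPlite luminescent read.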
HTT aggregate = mutant huntingtin aggregation inhibition. PC12 HttQ103-GFP aggregates, Acumen cytometry, 40 h. Potency, µM (highest dose often 46.1 µM), most hits filed as inhibitors. 1.1% of 220,000 active; further: nearly all actives have a fitted effect of over 60% in size
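Steps: seed 1500 PC12 HTTQ103-GFP cells/well; add tebufenozide, 100 nM final; add compound titration; add ATPLite reagent; quantify GFP aggregates by laser scanning cytometry.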
HPGD inh = HPGD (human) dehydrogenase inhibition; 4.3% of 150,000 active; Potency, µM, usual class: inhibitors; AID 894; purified HPGD, NADH fluorescence kinetic, PGE2 substrate; P15428; active means well fitted inhibition curve with a large enough effect, not every such curve was filed as active; inconclusive means small, poorly fitted or top-dose-only effect, or another doubt; inactive means no such curve, though single readings can be large or run the other way
Target sequence (P15428 whole entry, looked up): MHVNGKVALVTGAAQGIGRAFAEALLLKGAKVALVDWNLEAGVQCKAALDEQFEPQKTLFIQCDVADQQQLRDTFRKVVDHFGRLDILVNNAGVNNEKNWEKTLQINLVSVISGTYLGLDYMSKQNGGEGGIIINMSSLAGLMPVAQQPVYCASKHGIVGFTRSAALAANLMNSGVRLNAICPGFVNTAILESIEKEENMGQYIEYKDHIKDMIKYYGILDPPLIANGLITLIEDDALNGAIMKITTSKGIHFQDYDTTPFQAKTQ
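20 nM HPGD preincubated 15 min at room temperature with compound in 50 mM Tris-HCl pH 8, 0.01% Tween 20. Started with 1 mM NAD+ and 30 uM prostaglandin E2; NADH fluorescence (360/450 nm) read 5 times over 30-s intervals, last minus first.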
ALDH1A1 block = ALDH1A1 (human) enzyme inhibition | P00352 | Purified ALDH1A1, NADH fluorescence, propionaldehyde substrate | Potency, µM (top dose mostly 75.3 µM), actives largely listed as inhibitors | 7.3% of 220,000 active; active means well fitted inhibition curve with a large enough effect, not every such curve was filed as active; inconclusive means small, poorly fitted or top-dose-only effect, or another doubt; inactive means no such curve, though single readings can be large or run the other way
LMNA splice mod = LMNA splicing modulation; AID 1487; HeLa LMNA splicing GFP/RFP minigene ratio, 48 h; Potency, µM (series often up to 46.1 µM), actives largely listed as inhibitors; 0.01% of 200,000 active; active means well fitted inhibition curve with a large enough effect in the signal ratio, with a control signal flat, not every such curve was filed as active; inconclusive means small, poorly fitted or top-dose-only effect, or effect the other way, or a change in a side signal; the % refers to the signal ratio
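Read-out is the ratio of GFP to DsRed2 object intensity, acquired by 488 nm laser-scanning cytometry on HeLa lamin A-EGFP minigene reporter cells. Compound incubation 48 hrs at 37 °C in Opti-MEM with 2% FBS; DMSO 0.5% final.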
Of the large screens only hits and unclear results are named; the others gave an inactive call. A selection: hits, their analogues and other compounds. The true share with any hit is near 8.8%. Unless noted, the call rests on the fitted dose curve; in most records, active means well fitted curve in the direction sought with a large enough effect; inconclusive means small, poorly fitted or top-dose-only effect, or another doubt; inactive means no such curve, though single readings can be large; an effect the other way counts as inactive or inconclusive.

COC(=O)C1=C(COc2ccc(C=O)cc2OC)NC(=O)NC1c1cc(C)ccc1C (configuration not stated)	ALDH1A1 block 6.31µM
COc1cc(Cl)c(NC(=O)CCS(=O)(=O)c2cc3c(cc2Cl)NC(=O)CO3)c(OC)c1	none (no result: HTT ATP protect, HTT aggregate, HPGD inh, ALDH1A1 block)
CN(C)c1ncnc2ccc(-c3cccc(C#N)c3)cc12	ALDH1A1 block 31.6µM, LMNA splice mod inconclusive (no result: HTT aggregate, HPGD inh)
Cc1cccc(NC(=O)CSc2nc(=O)n(Cc3ccncc3)c3c2CCC3)c1C	none (no result: HTT ATP protect, HTT aggregate, HPGD inh, ALDH1A1 block)
Cc1[nH]nc2c1C(c1ccc(-c3ccccc3C#N)o1)C(C#N)=C(N)O2 (configuration not stated)	ALDH1A1 block 11.2µM (no result: HPGD inh)
O=c1[nH]cnc(O)c1C(c1cccc([N+](=O)[O-])c1)c1c(O)nc[nH]c1=O	none (no result: HPGD inh, ALDH1A1 block, LMNA splice mod)
CC1CC2(CCCCC2)N2C(=O)C(=O)c3cccc1c32 (configuration not stated)	ALDH1A1 block 0.0447µM
O=S(=O)(NCCNC/C=C\c1ccc(Br)cc1)c1cccc2cnccc12	none (no result: HTT aggregate, HPGD inh, ALDH1A1 block, LMNA splice mod)
O=S(=O)(Nc1ccc(S(=O)(=O)N2CCCCC2)cc1)c1ccc(Br)s1	HTT aggregate inconclusive, ALDH1A1 block 1.41µM
CCN(CC)C(=O)C1CCCN(c2ccc([N+](=O)[O-])cc2/C=N/NC(=O)c2ccc([N+](=O)[O-])cc2)C1 (configuration not stated)	ALDH1A1 block inconclusive
O=C1CC(SCCO)C(=O)N1c1ccc(Oc2ccccc2)cc1 (configuration not stated)	ALDH1A1 block 14µM
O=S(=O)(Nc1ccc(Cc2ccncc2)cc1)N1CCCC1	HPGD inh 25.1µM
CCCCCn1c(CN2CCN(c3cccc(Cl)c3)CC2)nc2c1c(=O)n(C)c(=O)n2C	HTT aggregate inconclusive, ALDH1A1 block 3.5µM, LMNA splice mod inconclusive
S=C(Nc1cccc(Cl)c1Cl)Nn1cnnc1	HPGD inh 25.1µM, ALDH1A1 block 2.82µM
O=C(COc1cccc(Cl)c1)Nc1cc(S(=O)(=O)N2CCOCC2)ccc1N1CCOCC1	none (no result: HPGD inh, ALDH1A1 block, LMNA splice mod)
CN(C)c1ccc(CNC(=O)CN2CCSc3ccc(S(=O)(=O)N(C)C)cc32)cc1	none (no result: HTT ATP protect, HTT aggregate, HPGD inh, ALDH1A1 block)
COc1ccccc1CNC(=O)C1CCCN1S(=O)(=O)c1cccc2cccnc12 (configuration not stated)	HPGD inh 22µM, ALDH1A1 block inconclusive
O=C(O)/C=C\C(=O)Nc1ccccc1F	ALDH1A1 block 35µM
Cc1ccccc1N1CCN(C2=NC(=O)/C(=C\c3cccs3)S2)CC1	HPGD inh 25µM, ALDH1A1 block 16µM, LMNA splice mod inconclusive
Cc1ccc(C)c(Cn2nnc3c(=O)[nH]c(C4CCCN(C(=O)CC(C)C)C4)nc32)c1 (configuration not stated)	HPGD inh 10µM
CC(C)c1ccc(S(=O)(=O)N2CCN(C(C)C(=O)Nc3ccccc3-c3ccccc3)CC2)cc1 (configuration not stated)	ALDH1A1 block 2.8µM
Cc1cc2ccccc2n1CCNC(=O)c1ccc(S(=O)(=O)N2CCCCC2)cc1	ALDH1A1 block 3.16µM, LMNA splice mod inconclusive
COC(=O)[C@@]1(Cc2ccc(OC)cc2)[C@H]2c3cc(C(=O)N(C)C)n(CCc4c[nH]c5ccc(O)cc45)c3C[C@H]2CN1C(=O)c1ccccc1	none (no result: HTT aggregate, LMNA splice mod)
CCS(=O)(=O)N1CC(=O)N(c2cc(C)cc(C)c2)C(C)(C(=O)NC2CCCCC2)C1 (configuration not stated)	none (no result: HTT ATP protect, HTT aggregate, HPGD inh, ALDH1A1 block)
CN(C)c1ccc(CNC(=O)c2cnc3sc(N4CCCCCC4)nn3c2=O)cc1	none (no result: HTT ATP protect, HTT aggregate, HPGD inh, ALDH1A1 block)
O=C(c1cc([N+](=O)[O-])ccc1N1CCCCC1)N1CCCC1	ALDH1A1 block 28.2µM
O=C(c1ccco1)N1CCN(CC(=O)N2c3ccccc3CCc3ccccc32)CC1	ALDH1A1 block inconclusive
O=C(c1ccco1)N1N=C2CCCCCC2C1(O)C(F)(F)F (configuration not stated)	ALDH1A1 block inconclusive (no result: HPGD inh, LMNA splice mod)
CC(=O)c1cccc(S(=O)(=O)NCCc2csc3nc(-c4ccc(F)cc4)nn23)c1	none (no result: HTT ATP protect, HTT aggregate, HPGD inh, ALDH1A1 block)
O=c1oc(Nc2ccccc2F)nc2ccccc12	HTT aggregate inconclusive, ALDH1A1 block 20µM (no result: HPGD inh)
O=C(c1ccc(Oc2ccc([N+](=O)[O-])cc2Cl)cc1)N1CCCC1	ALDH1A1 block 22.4µM (no result: HPGD inh, LMNA splice mod)
Nc1cc(N2CCCCC2)c([N+](=O)[O-])cc1Cl	ALDH1A1 block 3.5µM
CCN(CC)S(=O)(=O)c1ccc(NS(=O)(=O)c2ccc(O)c([N+](=O)[O-])c2)cc1	HPGD inh 35µM, ALDH1A1 block 5µM
COC(=O)NC(NC(=S)Nc1ccc([N+](=O)[O-])cc1)C(Cl)(Cl)Cl (configuration not stated)	HTT ATP protect inconclusive, HTT aggregate inconclusive, HPGD inh 32µM, ALDH1A1 block 20µM, LMNA splice mod inconclusive
Cc1ccc(N=Cc2cc(Cc3ccccc3Cl)cc([N+](=O)[O-])c2O)c(O)c1	HTT ATP protect inconclusive, HTT aggregate inconclusive, ALDH1A1 block 11.2µM (no result: HPGD inh, LMNA splice mod)
O=C(Nc1cccc(F)c1)N1CC2(CCN(C(=O)c3ccco3)CC2)C1	ALDH1A1 block 11.2µM (no result: HTT aggregate, LMNA splice mod)
Cc1cccc(C)c1NC(=O)c1cn(-c2ccccc2)nc1-c1ccccc1	none
COc1ccc(CC(=O)NCc2ccc3c(c2)CCN3C(=O)c2ccc(C)cc2)cc1OC	none (no result: HTT ATP protect, HTT aggregate, HPGD inh, ALDH1A1 block)
CCN(CC)S(=O)(=O)c1ccc(OC)c(-n2cnnn2)c1	ALDH1A1 block 7.9µM (no result: HPGD inh)

Screening data (PubChem)
